target: pT7_6His-AlfaTag-HOXD13 (human, UniProt P35453 263-343); test: PADIT-seq; conditions: dsDNA, one strand shown
Sequence (P35453 263-343): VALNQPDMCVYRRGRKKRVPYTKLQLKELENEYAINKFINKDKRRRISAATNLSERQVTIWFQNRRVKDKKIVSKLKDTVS

Sequence | binding signal
CTCGAGGATATCAAGATCTGGCCTCGGCTGTGTAAAAGGAACCTCTAGCTAGCCGACTCACTATAGGGATAATCGCCCTGAGCAAAGACC | 1.46 ± 0.0852 log2FC
CTCGAGGATATCAAGATCTGGCCTCGGCGAAGTAAAAGGAACCTCTAGCTAGCCGACTCACTATAGGGATAATCGCCCTGAGCAAAGACC | 0.136 ± 0.0787 log2FC
CTCGAGGATATCAAGATCTGGCCTCGGCCTTTTAATTGGAACCTCTAGCTAGCCGACTCACTATAGGGATAATCGCCCTGAGCAAAGACC | 2.53 ± 0.0779 log2FC
CTCGAGGATATCAAGATCTGGCCTCGGCGCGATAGCGGGAACCTCTAGCTAGCCGACTCACTATAGGGATAATCGCCCTGAGCAAAGACC | -0.758 ± 0.131 log2FC
CTCGAGGATATCAAGATCTGGCCTCGGCGTTTTACGCGGAACCTCTAGCTAGCCGACTCACTATAGGGATAATCGCCCTGAGCAAAGACC | 2.22 ± 0.0821 log2FC
CTCGAGGATATCAAGATCTGGCCTCGGCCGCCCAATAGGAACCTCTAGCTAGCCGACTCACTATAGGGATAATCGCCCTGAGCAAAGACC | -0.536 ± 0.118 log2FC
CTCGAGGATATCAAGATCTGGCCTCGGCCTATTAAAAGGAACCTCTAGCTAGCCGACTCACTATAGGGATAATCGCCCTGAGCAAAGACC | 3.05 ± 0.0763 log2FC
CTCGAGGATATCAAGATCTGGCCTCGGCTTTTTAAGCGGAACCTCTAGCTAGCCGACTCACTATAGGGATAATCGCCCTGAGCAAAGACC | 0.814 ± 0.0936 log2FC
CTCGAGGATATCAAGATCTGGCCTCGGCCGCCCATATGGAACCTCTAGCTAGCCGACTCACTATAGGGATAATCGCCCTGAGCAAAGACC | -0.841 ± 0.12 log2FC
CTCGAGGATATCAAGATCTGGCCTCGGCCTTTTATACGGAACCTCTAGCTAGCCGACTCACTATAGGGATAATCGCCCTGAGCAAAGACC | 2.32 ± 0.0734 log2FC
CTCGAGGATATCAAGATCTGGCCTCGGCATTTTAGCTGGAACCTCTAGCTAGCCGACTCACTATAGGGATAATCGCCCTGAGCAAAGACC | -0.225 ± 0.108 log2FC
CTCGAGGATATCAAGATCTGGCCTCGGCATTTTACTAGGAACCTCTAGCTAGCCGACTCACTATAGGGATAATCGCCCTGAGCAAAGACC | 3.18 ± 0.0699 log2FC
CTCGAGGATATCAAGATCTGGCCTCGGCCTTTTAGACGGAACCTCTAGCTAGCCGACTCACTATAGGGATAATCGCCCTGAGCAAAGACC | -0.199 ± 0.091 log2FC
CTCGAGGATATCAAGATCTGGCCTCGGCTTCGTAAAAGGAACCTCTAGCTAGCCGACTCACTATAGGGATAATCGCCCTGAGCAAAGACC | 1.86 ± 0.0804 log2FC
CTCGAGGATATCAAGATCTGGCCTCGGCCACCTAAAAGGAACCTCTAGCTAGCCGACTCACTATAGGGATAATCGCCCTGAGCAAAGACC | -0.327 ± 0.133 log2FC
CTCGAGGATATCAAGATCTGGCCTCGGCGTTTTATAGGGAACCTCTAGCTAGCCGACTCACTATAGGGATAATCGCCCTGAGCAAAGACC | 3.33 ± 0.0804 log2FC
CTCGAGGATATCAAGATCTGGCCTCGGCCGCCCAAGCGGAACCTCTAGCTAGCCGACTCACTATAGGGATAATCGCCCTGAGCAAAGACC | -0.698 ± 0.123 log2FC
CTCGAGGATATCAAGATCTGGCCTCGGCCTTTTATTTGGAACCTCTAGCTAGCCGACTCACTATAGGGATAATCGCCCTGAGCAAAGACC | 2.69 ± 0.0648 log2FC
CTCGAGGATATCAAGATCTGGCCTCGGCTTTTTACATGGAACCTCTAGCTAGCCGACTCACTATAGGGATAATCGCCCTGAGCAAAGACC | 2.12 ± 0.0858 log2FC
CTCGAGGATATCAAGATCTGGCCTCGGCGTTTTACAGGGAACCTCTAGCTAGCCGACTCACTATAGGGATAATCGCCCTGAGCAAAGACC | 2.89 ± 0.0835 log2FC
CTCGAGGATATCAAGATCTGGCCTCGGCGTTGTAAAAGGAACCTCTAGCTAGCCGACTCACTATAGGGATAATCGCCCTGAGCAAAGACC | 2.39 ± 0.0772 log2FC
CTCGAGGATATCAAGATCTGGCCTCGGCCTTTTAACGGGAACCTCTAGCTAGCCGACTCACTATAGGGATAATCGCCCTGAGCAAAGACC | 1.98 ± 0.0882 log2FC
CTCGAGGATATCAAGATCTGGCCTCGGCTTTTTAAACGGAACCTCTAGCTAGCCGACTCACTATAGGGATAATCGCCCTGAGCAAAGACC | 1.28 ± 0.101 log2FC
CTCGAGGATATCAAGATCTGGCCTCGGCGCGTGGCAGGGAACCTCTAGCTAGCCGACTCACTATAGGGATAATCGCCCTGAGCAAAGACC | -0.958 ± 0.118 log2FC
CTCGAGGATATCAAGATCTGGCCTCGGCATTTTATGGGGAACCTCTAGCTAGCCGACTCACTATAGGGATAATCGCCCTGAGCAAAGACC | 3.25 ± 0.0762 log2FC
CTCGAGGATATCAAGATCTGGCCTCGGCTTTTTAAAGGGAACCTCTAGCTAGCCGACTCACTATAGGGATAATCGCCCTGAGCAAAGACC | 2.54 ± 0.0796 log2FC
CTCGAGGATATCAAGATCTGGCCTCGGCTTTTTAACTGGAACCTCTAGCTAGCCGACTCACTATAGGGATAATCGCCCTGAGCAAAGACC | 1.56 ± 0.107 log2FC
CTCGAGGATATCAAGATCTGGCCTCGGCTAACTAAAAGGAACCTCTAGCTAGCCGACTCACTATAGGGATAATCGCCCTGAGCAAAGACC | -0.24 ± 0.119 log2FC
CTCGAGGATATCAAGATCTGGCCTCGGCTTTGTAAAAGGAACCTCTAGCTAGCCGACTCACTATAGGGATAATCGCCCTGAGCAAAGACC | 1.2 ± 0.0832 log2FC

Reference: article doi:10.1101/2024.03.05.583629
